# Experimental data: publication PMC8384837, “Expanding the binding specificity for RNA recognition by a PUF domain”
# Substitutions are numbered along the chain they refer to.
# What was measured:
# Experiment in all cases: yeast three-hybrid, YBZ-1, SC-Leu-His + 0.5 mM 3-AT, 4 days
# Conditions in all cases: tags: N-Gal4 AD-HA kept; label: inside an RPR1-promoter hybrid RNA with tandem MS2 sites; ssRNA
# PUM1 PUF domain R5-DWW = PUM1 PUF domain R5-DWW (Homo sapiens, UniProt Q14671 828-1176, C1007D;R1008W;Q1011W)
# Method in brief: (§1)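 The interaction score is the logarithmic change in variant frequency from input to selection. It uses log2, with a pseudocount of 1 for absent variants, and frequencies came from PCR-amplified, Illumina-sequenced repeat regions. The libraries were Pumilio-1 PUF domains randomized at the three base-contacting residues per repeat, co-expressed with matching RNA elements in strain YBZ-1 (LexA–MS2 coat fusion, HIS3 reporter). Plating lasted four days on SC-Leu (input) or SC-Leu-His + 0.5 mM 3-AT (selection).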
# PUM1 PUF domain R4-WGM = PUM1 PUF domain R4-WGM (Homo sapiens, UniProt Q14671 828-1176, N971W;H972G;Q975M)
# Method in brief: as §1
# PUM1 PUF domain R4-WSH = PUM1 PUF domain R4-WSH (Homo sapiens, UniProt Q14671 828-1176, N971W;H972S;Q975H)
# Method in brief: as §1
# PUM1 PUF domain R4-PFS = PUM1 PUF domain R4-PFS (Homo sapiens, UniProt Q14671 828-1176, N971P;H972F;Q975S)
# Method in brief: as §1
# PUM1 PUF domain R6-IFQ = target: T1, PUM1 PUF domain R6-IFQ (Homo sapiens, UniProt Q14671 828-1176, N1043I;Y1044F)
# T1 sequence: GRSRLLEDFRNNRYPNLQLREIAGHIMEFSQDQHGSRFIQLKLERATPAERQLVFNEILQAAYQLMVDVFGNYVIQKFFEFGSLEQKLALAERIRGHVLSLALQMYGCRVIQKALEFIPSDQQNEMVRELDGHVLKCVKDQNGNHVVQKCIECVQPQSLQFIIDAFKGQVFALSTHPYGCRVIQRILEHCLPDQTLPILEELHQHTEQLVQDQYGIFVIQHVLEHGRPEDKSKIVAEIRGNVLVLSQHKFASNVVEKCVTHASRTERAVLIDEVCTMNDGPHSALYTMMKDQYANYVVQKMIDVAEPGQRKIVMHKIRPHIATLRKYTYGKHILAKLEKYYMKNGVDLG
# Method in brief: as §1
# PUM1 PUF domain R8-MHK = PUM1 PUF domain R8-MHK (Homo sapiens, UniProt Q14671 828-1176, N1122M;Y1123H;Q1126K)
# Method in brief: as §1
# PUM1 PUF domain R6-SFG = target: T2, PUM1 PUF domain R6-SFG (Homo sapiens, UniProt Q14671 828-1176, N1043S;Y1044F;Q1047G)
# T2 sequence: T1 sequence with I216S, Q220G
# Method in brief: as §1
# PUM1 PUF domain R4-PWS = PUM1 PUF domain R4-PWS (Homo sapiens, UniProt Q14671 828-1176, N971P;H972W;Q975S)
# Method in brief: as §1
# PUM1 PUF domain R8-SYW = PUM1 PUF domain R8-SYW (Homo sapiens, UniProt Q14671 828-1176, N1122S;Q1126W)
# Method in brief: as §1
# PUM1 PUF domain R5-RST = PUM1 PUF domain R5-RST (Homo sapiens, UniProt Q14671 828-1176, C1007R;R1008S;Q1011T)
# Method in brief: as §1
# PUM1 PUF domain R6-NWV = target: T3, PUM1 PUF domain R6-NWV (Homo sapiens, UniProt Q14671 828-1176, Y1044W;Q1047V)
# T3 sequence: T1 sequence with I216N, F217W, Q220V
# Method in brief: as §1
# PUM1 PUF domain R7-RAR = PUM1 PUF domain R7-RAR (Homo sapiens, UniProt Q14671 828-1176, S1079R;N1080A;E1083R)
# Method in brief: as §1
# PUM1 PUF domain R7-QFR = PUM1 PUF domain R7-QFR (Homo sapiens, UniProt Q14671 828-1176, S1079Q;N1080F;E1083R)
# Method in brief: as §1
# PUM1 PUF domain R7-LNS = PUM1 PUF domain R7-LNS (Homo sapiens, UniProt Q14671 828-1176, S1079L;E1083S)
# Method in brief: as §1
# PUM1 PUF domain R7-CRR = PUM1 PUF domain R7-CRR (Homo sapiens, UniProt Q14671 828-1176, S1079C;N1080R;E1083R)
# Method in brief: as §1
# PUM1 PUF domain R7-RRR = PUM1 PUF domain R7-RRR (Homo sapiens, UniProt Q14671 828-1176, S1079R;N1080R;E1083R)
# Method in brief: as §1
# PUM1 PUF domain R7-LSC = PUM1 PUF domain R7-LSC (Homo sapiens, UniProt Q14671 828-1176, S1079L;N1080S;E1083C)
# Method in brief: as §1
sequence,measurement,setting,value
GGCUAGAACUAGUGGAUCCCCCGGCGCCCGGCGGCUCGAGCCCGGGUAAGUGUGAAUAGUCUGCAUGCCGCCGGGCGCCAUGCCUGCAGGUCGACUCUAGAAAACAUG,binding signal,PUM1 PUF domain R5-DWW,5.08 log2 enrichment (interaction score)
GGCUAGAACUAGUGGAUCCCCCGGCGCCCGGCGGCUCGAGCCCGGGUAAGUGUAUAUAGUCUGCAUGCCGCCGGGCGCCAUGCCUGCAGGUCGACUCUAGAAAACAUG,binding signal,PUM1 PUF domain R4-WGM,2.85 log2 enrichment (interaction score)
same,binding signal,PUM1 PUF domain R4-WSH,4.36 log2 enrichment (interaction score)
same,binding signal,PUM1 PUF domain R4-PFS,4.11 log2 enrichment (interaction score)
GGCUAGAACUAGUGGAUCCCCCGGCGCCCGGCGGCUCGAGCCCGGGUAAGUGUAAAUAGUCUGCAUGCCGCCGGGCGCCAUGCCUGCAGGUCGACUCUAGAAAACAUG,binding signal,PUM1 PUF domain R4-WSH,1.11 log2 enrichment (interaction score)
same,binding signal,PUM1 PUF domain R6-IFQ,3.62 log2 enrichment (interaction score)
same,binding signal,PUM1 PUF domain R8-MHK,2.63 log2 enrichment (interaction score)
same,binding signal,PUM1 PUF domain R6-SFG,4.88 log2 enrichment (interaction score)
same,binding signal,PUM1 PUF domain R4-PWS,6.05 log2 enrichment (interaction score)
same,binding signal,PUM1 PUF domain R8-SYW,3.33 log2 enrichment (interaction score)
GGCUAGAACUAGUGGAUCCCCCGGCGCCCGGCGGCUCGAGCCCGGGUAAGUGUCAAUAGUCUGCAUGCCGCCGGGCGCCAUGCCUGCAGGUCGACUCUAGAAAACAUG,binding signal,PUM1 PUF domain R5-RST,2.91 log2 enrichment (interaction score)
GGCUAGAACUAGUGGAUCCCCCGGCGCCCGGCGGCUCGAGCCCGGGUAAGUGAAAAUAGUCUGCAUGCCGCCGGGCGCCAUGCCUGCAGGUCGACUCUAGAAAACAUG,binding signal,PUM1 PUF domain R6-NWV,3.35 log2 enrichment (interaction score)
GGCUAGAACUAGUGGAUCCCCCGGCGCCCGGCGGCUCGAGCCCGGGUAAGUCUAAAUAGUCUGCAUGCCGCCGGGCGCCAUGCCUGCAGGUCGACUCUAGAAAACAUG,binding signal,PUM1 PUF domain R7-RAR,1.83 log2 enrichment (interaction score)
same,binding signal,PUM1 PUF domain R7-QFR,2.43 log2 enrichment (interaction score)
same,binding signal,PUM1 PUF domain R7-LNS,0.35 log2 enrichment (interaction score)
same,binding signal,PUM1 PUF domain R7-CRR,0.18 log2 enrichment (interaction score)
same,binding signal,PUM1 PUF domain R7-RRR,3.52 log2 enrichment (interaction score)
GGCUAGAACUAGUGGAUCCCCCGGCGCCCGGCGGCUCGAGCCCGGGUAAGUUUAAAUAGUCUGCAUGCCGCCGGGCGCCAUGCCUGCAGGUCGACUCUAGAAAACAUG,binding signal,PUM1 PUF domain R7-RAR,4.56 log2 enrichment (interaction score)
same,binding signal,PUM1 PUF domain R7-LNS,5.15 log2 enrichment (interaction score)
same,binding signal,PUM1 PUF domain R7-LSC,4.33 log2 enrichment (interaction score)
same,binding signal,PUM1 PUF domain R7-CRR,2.87 log2 enrichment (interaction score)
same,binding signal,PUM1 PUF domain R7-RRR,3.77 log2 enrichment (interaction score)
